From PubChem BioAssay (NCATS) come the findings set out here.

A short description of this assay: qHTS drug screen for cell cycle checkpoint inhibitors in PARPi-resistant BRCA-mutant ovarian cancer cell lines. (AID 1963452). The following applies: PEO1/OlaR viability, CellTiter-Glo luminescence, 96 h; measured here: PEO4 Z-AUC; stronger effect = lower value. The gist of the method: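 PEO1, PEO4 and PEO1/OlaR ovarian cancer cells, 600 per well, exposed 96 h at 37C to a dilution series. Viability read by CellTiter-Glo luminescence, normalized to DMSO and empty wells; activity summarized as Z-AUC.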
(In general: Quantitative high-throughput screening tests each substance at several concentrations.)
With `COc1ccc(-c2oc3ncnc(N)c3c2-c2ccc(NC(=O)Nc3cc(C(F)(F)F)ccc3F)cc2)cc1`, the Z-AUC was 0.712. For `CN1CCN(c2nc(C3=C(c4c[nH]c5ccccc45)C(=O)NC3=O)c3ccccc3n2)CC1`, the Z-AUC was found to be 0.634.

Regarding `Cc1c[nH]c(/C=C2\C(=O)Nc3ccccc32)c1CCC(=O)O`, the Z-AUC is 1.31. Consider `COC1(c2sc3c(N4CCOCC4)nc(-c4cnc(N)nc4)nc3c2C)COC1`, for which the Z-AUC was -1.08.
